Test results published in paper PMC7862700, “An all-to-all approach to the identification of sequence-specific readers for epigenetic DNA modifications on cytosine”.

Key:
Assay in all cases: DAPPL (digital affinity profiling via proximity ligation, sequencing); 10 mM Tris-HCl pH 7.5, 50 mM NaCl, 1 mM DTT, 4% glycerol, room temperature, 30 min; GST-TFs on glutathione beads, 16-mer random dsDNA library, 0.1% formaldehyde crosslink after washing; high values mean tight binding
FEV = target: T1, FEV (Homo sapiens, UniProt Q99581 1-238); conditions: protein: recombinant; tags: N-terminal GST; dsDNA, one strand shown
T1 sequence: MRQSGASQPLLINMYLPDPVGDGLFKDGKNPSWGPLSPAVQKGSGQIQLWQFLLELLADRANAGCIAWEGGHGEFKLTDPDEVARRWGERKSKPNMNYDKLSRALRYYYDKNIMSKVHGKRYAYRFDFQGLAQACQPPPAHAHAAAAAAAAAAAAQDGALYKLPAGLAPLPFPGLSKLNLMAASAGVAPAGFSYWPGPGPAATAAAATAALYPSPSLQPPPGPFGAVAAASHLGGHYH
Procedure, shortened: (§1)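 Binding signal is each hexamer's read frequency for a factor divided by its frequency in the tag-only sample. The factors were GST-fused human transcription factors from yeast, captured on glutathione beads, DNA-barcoded and pooled with that sample. Pools were incubated with 200 nmole of a random double-stranded 16-mer DNA library in Tris/NaCl/DTT/glycerol buffer at room temperature for 30 min, then washed, crosslinked with 0.1% formaldehyde, proximity-ligated with BsaI/T4 ligase (1 h, 37 °C), PCR-amplified and sequenced on an Illumina NextSeq500.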

ETV5 = ETV5 (Homo sapiens, UniProt P41161 1-510); conditions: protein: recombinant; tags: N-terminal GST; dsDNA, one strand shown
ETV5, sequence (P41161 whole entry): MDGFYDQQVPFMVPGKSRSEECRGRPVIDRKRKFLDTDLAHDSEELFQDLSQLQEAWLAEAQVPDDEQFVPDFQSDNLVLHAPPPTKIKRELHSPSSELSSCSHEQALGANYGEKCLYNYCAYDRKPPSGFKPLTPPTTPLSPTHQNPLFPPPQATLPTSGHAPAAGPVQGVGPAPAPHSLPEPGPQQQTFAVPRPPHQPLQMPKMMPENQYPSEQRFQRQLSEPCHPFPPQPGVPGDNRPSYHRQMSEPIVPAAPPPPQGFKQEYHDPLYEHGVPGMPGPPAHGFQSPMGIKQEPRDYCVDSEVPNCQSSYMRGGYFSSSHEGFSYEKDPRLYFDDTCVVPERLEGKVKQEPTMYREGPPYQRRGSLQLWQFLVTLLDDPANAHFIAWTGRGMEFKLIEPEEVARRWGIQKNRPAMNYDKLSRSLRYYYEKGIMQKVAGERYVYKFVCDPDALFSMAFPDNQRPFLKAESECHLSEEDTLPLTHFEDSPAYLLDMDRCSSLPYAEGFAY
Procedure, shortened: as §1

HSF1 = HSF1 (Homo sapiens, UniProt Q00613 1-529); conditions: protein: recombinant; tags: N-terminal GST; chain copies: 3; dsDNA, one strand shown
HSF1, sequence (Q00613 whole entry): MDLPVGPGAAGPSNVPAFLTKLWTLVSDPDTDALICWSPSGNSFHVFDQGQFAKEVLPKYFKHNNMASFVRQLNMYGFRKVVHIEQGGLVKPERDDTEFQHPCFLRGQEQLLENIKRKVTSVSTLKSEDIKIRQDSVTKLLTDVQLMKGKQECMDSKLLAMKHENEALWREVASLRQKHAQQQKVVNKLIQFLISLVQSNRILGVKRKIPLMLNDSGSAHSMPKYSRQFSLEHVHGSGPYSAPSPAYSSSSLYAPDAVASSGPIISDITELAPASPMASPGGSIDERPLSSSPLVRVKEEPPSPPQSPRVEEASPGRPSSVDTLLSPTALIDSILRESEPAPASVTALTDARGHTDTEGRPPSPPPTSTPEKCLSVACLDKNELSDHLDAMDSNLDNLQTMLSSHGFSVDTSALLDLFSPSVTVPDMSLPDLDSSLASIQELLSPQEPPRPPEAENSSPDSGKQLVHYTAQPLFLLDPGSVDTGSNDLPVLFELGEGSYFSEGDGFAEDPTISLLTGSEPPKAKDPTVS
Procedure, shortened: as §1

SPIC = target: T2, SPIC (Homo sapiens, UniProt Q8N5J4 1-248); conditions: protein: recombinant; tags: N-terminal GST; dsDNA, one strand shown
T2 sequence: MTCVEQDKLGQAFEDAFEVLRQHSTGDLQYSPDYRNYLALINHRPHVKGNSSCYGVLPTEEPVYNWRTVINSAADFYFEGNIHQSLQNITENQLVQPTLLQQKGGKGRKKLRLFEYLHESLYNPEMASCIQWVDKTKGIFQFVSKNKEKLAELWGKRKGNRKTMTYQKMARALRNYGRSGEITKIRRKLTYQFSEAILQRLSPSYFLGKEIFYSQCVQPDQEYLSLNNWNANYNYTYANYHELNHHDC
Procedure, shortened: as §1

ELF4 = ELF4 (Homo sapiens, UniProt Q99607 1-663); conditions: protein: recombinant; tags: N-terminal GST; dsDNA, one strand shown
ELF4, sequence (Q99607 whole entry): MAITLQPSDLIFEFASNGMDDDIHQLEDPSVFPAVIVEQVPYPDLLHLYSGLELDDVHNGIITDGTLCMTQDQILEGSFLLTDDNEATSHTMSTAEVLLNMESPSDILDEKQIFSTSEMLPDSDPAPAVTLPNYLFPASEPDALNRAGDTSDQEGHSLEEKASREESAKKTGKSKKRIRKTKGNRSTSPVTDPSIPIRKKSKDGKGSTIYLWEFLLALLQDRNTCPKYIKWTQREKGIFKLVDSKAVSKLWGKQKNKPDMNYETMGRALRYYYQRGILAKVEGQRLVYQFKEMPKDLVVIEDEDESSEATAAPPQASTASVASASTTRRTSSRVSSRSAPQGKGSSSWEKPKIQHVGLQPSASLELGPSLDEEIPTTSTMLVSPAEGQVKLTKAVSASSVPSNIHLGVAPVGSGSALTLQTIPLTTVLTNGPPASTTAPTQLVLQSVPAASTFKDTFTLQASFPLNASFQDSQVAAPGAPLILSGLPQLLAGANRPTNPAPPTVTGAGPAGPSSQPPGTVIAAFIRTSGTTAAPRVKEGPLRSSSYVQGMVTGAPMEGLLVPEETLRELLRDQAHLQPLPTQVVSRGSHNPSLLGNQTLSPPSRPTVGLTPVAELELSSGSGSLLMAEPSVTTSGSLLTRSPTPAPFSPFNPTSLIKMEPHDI
Procedure, shortened: as §1

ELK4 = target: T3, ELK4 (Homo sapiens, UniProt P28324-2 1-405); conditions: protein: recombinant; tags: N-terminal GST; dsDNA, one strand shown
T3 sequence: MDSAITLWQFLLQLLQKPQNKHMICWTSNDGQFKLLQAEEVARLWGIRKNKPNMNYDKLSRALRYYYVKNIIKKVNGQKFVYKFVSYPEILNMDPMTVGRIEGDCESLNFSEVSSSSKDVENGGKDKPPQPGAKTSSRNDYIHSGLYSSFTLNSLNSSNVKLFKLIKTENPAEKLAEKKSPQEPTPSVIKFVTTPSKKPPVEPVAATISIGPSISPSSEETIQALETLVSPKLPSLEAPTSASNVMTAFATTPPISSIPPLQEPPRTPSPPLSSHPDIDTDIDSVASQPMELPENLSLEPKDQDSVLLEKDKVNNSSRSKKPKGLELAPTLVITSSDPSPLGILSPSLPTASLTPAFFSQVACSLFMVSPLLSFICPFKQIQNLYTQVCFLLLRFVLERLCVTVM
Procedure, shortened: as §1

ETV2 = target: T4, ETV2 (Homo sapiens, UniProt O00321 1-342); conditions: protein: recombinant; tags: N-terminal GST; dsDNA, one strand shown
T4 sequence: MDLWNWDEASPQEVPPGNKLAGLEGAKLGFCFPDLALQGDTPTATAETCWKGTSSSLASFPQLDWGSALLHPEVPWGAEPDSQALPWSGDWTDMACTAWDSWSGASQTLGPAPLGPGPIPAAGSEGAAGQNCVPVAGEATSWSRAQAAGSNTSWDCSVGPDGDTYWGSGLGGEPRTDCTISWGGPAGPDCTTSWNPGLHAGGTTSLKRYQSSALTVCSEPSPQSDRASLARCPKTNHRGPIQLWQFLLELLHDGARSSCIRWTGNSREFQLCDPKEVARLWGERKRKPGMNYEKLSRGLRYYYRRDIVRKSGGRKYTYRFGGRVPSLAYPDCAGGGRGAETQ
Procedure, shortened: as §1

ELF3 = target: T5, ELF3 (Homo sapiens, UniProt P78545 1-371); conditions: protein: recombinant; tags: N-terminal GST; dsDNA, one strand shown
T5 sequence: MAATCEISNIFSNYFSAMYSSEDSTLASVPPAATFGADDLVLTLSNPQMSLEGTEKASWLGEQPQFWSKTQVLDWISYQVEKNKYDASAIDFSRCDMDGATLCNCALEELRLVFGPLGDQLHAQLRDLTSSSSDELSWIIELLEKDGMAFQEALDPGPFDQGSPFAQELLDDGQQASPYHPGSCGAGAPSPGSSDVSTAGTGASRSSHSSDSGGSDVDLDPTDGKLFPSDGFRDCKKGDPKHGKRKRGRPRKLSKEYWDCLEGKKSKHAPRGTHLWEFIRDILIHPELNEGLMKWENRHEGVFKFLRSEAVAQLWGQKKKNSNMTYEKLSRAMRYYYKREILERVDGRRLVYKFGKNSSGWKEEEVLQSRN
Procedure, shortened: as §1

CRX = CRX (Homo sapiens, UniProt O43186 1-299); conditions: protein: recombinant; tags: N-terminal GST; dsDNA, one strand shown
CRX, sequence (O43186 whole entry): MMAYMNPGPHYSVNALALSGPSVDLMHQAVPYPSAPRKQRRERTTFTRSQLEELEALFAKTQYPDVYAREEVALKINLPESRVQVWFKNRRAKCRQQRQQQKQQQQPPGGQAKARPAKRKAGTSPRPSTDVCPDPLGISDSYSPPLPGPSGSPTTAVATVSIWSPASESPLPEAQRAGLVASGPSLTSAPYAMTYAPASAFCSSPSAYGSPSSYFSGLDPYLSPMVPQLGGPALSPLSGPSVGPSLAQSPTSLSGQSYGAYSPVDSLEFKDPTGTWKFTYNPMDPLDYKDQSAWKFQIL
Procedure, shortened: as §1

In the case of ATACAT, the binding signal (FEV) is reported as 1.29 fold enrichment (6-mer frequency, TF over GST control), the binding signal (ETV5) is reported as 1.23 fold enrichment (6-mer frequency, TF over GST control) and the binding signal (HSF1) is reported as 1.01 fold enrichment (6-mer frequency, TF over GST control). The binding signal (SPIC) was 1.15 fold enrichment (6-mer frequency, TF over GST control), the binding signal (ELF4) was 1.33 fold enrichment (6-mer frequency, TF over GST control) and the binding signal (ELK4) was 1.31 fold enrichment (6-mer frequency, TF over GST control). The binding signal (ETV2) was 1.33 fold enrichment (6-mer frequency, TF over GST control), the binding signal (ELF3) was 1.15 fold enrichment (6-mer frequency, TF over GST control) and the binding signal (CRX) was 1.06 fold enrichment (6-mer frequency, TF over GST control).
